Experimental data as given in PubChem BioAssay AID504840 (Johns Hopkins Ion Channel Center, 2011).
Screen size: about 1,500 compounds; about 890 (59%) were called active.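 How the source made its calls: active means inhibition of the choline-evoked signal at any tested dose together with a fitted dose-response curve; inactive means no inhibition at any dose or no curve.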 So high a share suggests a set chosen from earlier hits. Only a sample is shown. Potency and affinity values are given separately.

Each molecule was assayed against High affinity choline transporter 1 (Homo sapiens) (UniProt Q9GZV3) (assay: human choline transporter blockers, potency – cell-based, 5-point CRC, membrane potential dye, dose response (AID 504840;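 further: 0% = buffer-only response and 100% = EC90 choline response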)). Conditions: HEK293-CHT, choline-induced depolarization, CHT with LV-to-AA double alanine mutation; series mostly up to 37 µM; inhibition: at the top concentration.
Sequence of High affinity choline transporter 1 (Homo sapiens) (Q9GZV3 whole entry, looked up): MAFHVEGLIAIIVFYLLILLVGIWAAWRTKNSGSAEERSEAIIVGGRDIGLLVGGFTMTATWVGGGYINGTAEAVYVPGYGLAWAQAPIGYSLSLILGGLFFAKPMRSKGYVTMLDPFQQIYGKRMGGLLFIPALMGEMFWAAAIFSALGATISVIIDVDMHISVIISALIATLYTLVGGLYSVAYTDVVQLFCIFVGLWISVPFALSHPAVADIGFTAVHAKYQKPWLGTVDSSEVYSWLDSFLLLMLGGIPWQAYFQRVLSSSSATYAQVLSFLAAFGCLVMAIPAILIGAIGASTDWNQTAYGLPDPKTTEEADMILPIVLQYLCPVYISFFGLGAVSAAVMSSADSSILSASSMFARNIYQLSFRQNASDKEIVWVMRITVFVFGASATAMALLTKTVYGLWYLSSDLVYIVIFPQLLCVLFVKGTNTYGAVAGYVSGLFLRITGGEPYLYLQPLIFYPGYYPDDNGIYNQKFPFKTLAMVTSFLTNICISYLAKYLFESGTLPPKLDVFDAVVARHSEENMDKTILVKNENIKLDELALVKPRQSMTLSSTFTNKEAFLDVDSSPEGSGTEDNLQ

SMILES | inhibition
CN(Cc1ccccc1)CC(O)COc1ccc(CNCc2cc3ccccc3s2)cc1 (stereo not given) | 46.2% (inactive)
O=C(O)CC(Cc1ccc(Cl)cc1)C(=O)Nc1cc(Cl)ccc1Cl (stereo not given) | 38.6% (inactive)
Cc1cc(NCCCn2ccnc2)n2ncc(-c3ccc(Cl)cc3)c2n1 | 38.5% (inactive)
CCOC(=O)C1(CCOC)CCN(Cc2ccc(C(=O)OC)cc2)CC1 | -0.386% (inactive)
C=CCNC(=O)c1ccc(C2SCC(=O)N2Cc2ccccc2)cc1 (stereo not given) | 20.7% (inactive)
Cc1ccc(C(=O)NCC(=O)N2CCC(Cc3ccccc3)CC2)cc1 | 54.4% (inactive)
CC(C)CNS(=O)(=O)c1ccc(CCC(=O)N2CCN(Cc3ccc4c(c3)OCO4)CC2)cc1 | 46.5% (inactive)
COc1ccc2c(c1)-c1c(ssc1=S)C(C)(C)N2 | 39.6% (inactive)
CC(C)OC(=O)CN1CCN(S(=O)(=O)c2cc(Cl)ccc2Cl)CC1 | 39% (inactive)
CC(=O)c1ccc(S(=O)(=O)N(C)C(C)CCc2ccco2)cc1 (stereo not given) | 28.6% (inactive)
Cc1ccc(C(C)NC(=S)NCc2ccc(F)cc2)cc1C (stereo not given) | 40.9% (inactive)
COc1cccc(NC(=S)N(Cc2ccc(C(=O)O)cc2)Cc2ccc(OC)c(OC)c2)c1 | 48.2% (inactive)
CCCCNC(=O)c1onc(CSc2ccc(C(C)C)cc2)c1C(=O)O | 17.3% (inactive)
CCN(CC)CCCN(C(=O)c1ccco1)c1nc(-c2ccc(Cl)cc2)cs1 | 42.7% (inactive)
O=C1c2ccccc2-c2cccnc21 | 60.6% (inactive)
O=[N+]([O-])c1ccc(Nc2ccccc2O)c2nonc12 | 42.7% (inactive)
CCc1ccc(N/C(=N/c2nc(C)cc(C)n2)NC(C)=O)cc1 | 16.7% (inactive)
Cc1ccc2nc(Nc3ccccc3)cc(C)c2c1 | 64.7% (inactive)
CCSc1nnc2n1C(C)(C)Cc1ccccc1-2 | 23% (inactive)
CCOc1ccc(OCc2ccc(C(=O)N3CCCC3)o2)cc1 | 50.7% (inactive)
COc1ccc(C2SCC(=O)N2CCc2ccc(OC)c(OC)c2)cc1 (stereo not given) | 24% (inactive)
COc1ccc(C2CC(c3ccc(Br)cc3)=NN2C(=O)CN2CCCC2)cc1 (stereo not given) | 51% (inactive)
CC(=O)N1c2ccc(S(=O)(=O)NCc3ccccc3Cl)cc2CC1C (stereo not given) | 33% (inactive)
CCOC(=O)N1CCN(C(=O)c2ccc3nc(N4CCC(C)CC4)sc3c2)CC1 | 40.3% (inactive)

SMILES | inhibition
CCOC(=O)c1oc2nc(C(C)C)c3c(c2c1N)CCC3 | 56.5% (inactive)
CCCc1nc2oc(C(=O)OCC)c(N)c2c2c1COC(C)(C)C2 | 54.8% (inactive)
Cc1ccc(CNc2ncc(-c3ccccc3)n2C)o1 | 75.2% (inactive)
OCCn1nc(-c2ccccc2)cc1-c1ccccc1 | 17.9% (inactive)
Cn1c(SCC(=O)N2CCN(c3ccccc3)CC2)nnc1-c1ccccc1 | 27.7% (inactive)
CS(=O)(=O)Nc1ccccc1C(=O)NCCSc1ccccc1 | 18.1% (inactive)
COc1ccc(C(=O)C2CCCN(C(=O)C3=CCCC3)C2)c(C)c1 (stereo not given) | 23.5% (inactive)
COc1ccc(NC(=O)N2CCC(n3cnc4ccccc43)CC2)cc1 | 50.6% (inactive)
COc1ccc(C(=O)C2CCCN(C(=O)c3noc4c3CCCC4)C2)cc1F (stereo not given) | 63.6% (inactive)
CCC1CCCCN1CCCNC(=O)c1ccc2c(c1)c(C)c(C)n2C (stereo not given) | 54.9% (inactive)
CCN(CC)C(=O)c1ccc(COc2ccccc2Br)o1 | 65.5% (inactive)
O=C(Nc1cccnc1)c1ccc(COc2ccccc2Cl)o1 | 33.4% (inactive)
Cc1ccc(S(=O)(=O)CC(O)COc2ccc(F)cc2Cl)cc1 (stereo not given) | 22.4% (inactive)
Cc1ccc(S(=O)(=O)NC(=O)COc2cc(C)ccc2C(C)C)cc1 | 52.6% (inactive)
CCN(CC)S(=O)(=O)c1ccc(OC)c(NC(=S)Nc2ccc(C)c(C)c2)c1 | 55.9% (inactive)
Cc1ccc(S(=O)(=O)N2CCC(=O)N(CCOCc3ccc(F)cc3)CC2)cc1 | 43.1% (inactive)
Cc1ccc(-c2nnc(N3CCCCC3)c3ccccc23)cc1S(=O)(=O)N1CCN(C)CC1 | 63.7% (inactive)
Cc1ccc(C)c(S(=O)(=O)C(C#N)c2nc3ccccc3nc2N2CC(C)OC(C)C2)c1 (stereo not given) | 27.3% (inactive)
COc1cc(OC)cc(C(=O)NC(=S)NNC(=O)[C@H]2C[C@@H]2c2ccccc2)c1 | 40.3% (inactive)
CS(=O)(=O)c1ncc(Cl)c(C(=O)Nc2ccc(N3CCOCC3)cc2)n1 | 47.9% (inactive)
CS(=O)(=O)c1ncc(Cl)c(C(=O)Nc2ccc(OC(F)F)cc2)n1 | 58.6% (inactive)
Cc1nn(CC2CC2)c(=O)n1-c1ccc(Oc2ccccc2)cc1 | 38.3% (inactive)
N#Cc1c(Cl)cccc1N1CCCC1 | 31.6% (inactive)
C[C@@H](NCCc1ccc(O)cc1)[C@@H](O)c1ccc(O)cc1 | 45.4% (inactive)

SMILES | inhibition
CC(C)NCC(O)c1ccc(O)c(O)c1 (stereo not given) | 69.8% (inactive)
CCc1ccccc1NC(=O)C1CC(c2ccc(OC)cc2)=NO1 (stereo not given) | 74.4% (inactive)
N#CCCn1cc(/C=C2\NC(=S)N(c3ccccc3)C2=O)c(-c2ccc(F)cc2)n1 | 57.6% (inactive)
Cc1ccc(C(=O)N/C(=C\c2cccs2)c2nc3ccccc3[nH]2)cc1 | 11.9% (inactive)
COc1ccc(C(=O)N2CCCC(O)C2)cc1OC1CCN(C(C)C)CC1 (stereo not given) | 62.6% (inactive)
CSc1ccc(C(=O)C2CCCN(C(=O)c3ccsc3)C2)cc1 (stereo not given) | 56.5% (inactive)
CC(C)(C)CC(=O)NCCc1csc(-c2ccccc2)n1 | 41.1% (inactive)
N#C/C(=N\Nc1cccc(C(F)(F)F)c1)C(=O)c1ccsc1 | 41.5% (inactive)
CC[N+]1(CC)CC2=Cc3c(ccc4ccccc34)C(C)C2C1 (stereo not given) | 52.3% (inactive)
CC(=O)N(C)c1ccc(NC(=O)C(Sc2ccccc2)c2ccccc2)cc1 (stereo not given) | 37% (inactive)
CC(C)(C)C(=O)/C(C#N)=C/c1ccc(O)cc1 | 26.3% (inactive)
Cc1ccc(S(=O)(=O)Oc2ccccc2/C=C2/SC(=O)NC2=O)cc1 | 45% (inactive)
Cc1ccc(S(=O)(=O)Oc2cccc(/C=N/n3cnnc3)c2)cc1 | 25.6% (inactive)
CS(=O)(=O)C1=NN2C(=N)/C(=C\c3ccc(OC(=O)c4ccco4)cc3)C(=O)N=C2S1 | 59.2% (inactive)
Cc1ccc(S(=O)(=O)Oc2ccccc2/C=C2\SC(=O)NC2=O)cc1 | 32.3% (inactive)
CCCC1=NN2C(=N)/C(=C\c3ccc(SCc4ccco4)o3)C(=O)N=C2S1 | 51% (inactive)
CC(C)CS(=O)(=O)C1=NSC2=NC(=O)/C(=C\c3ccc(OC(=O)c4ccco4)cc3)C(=N)N21 | 46% (inactive)
Cc1ccccc1NC(=O)c1ccc(C)c(S(=O)(=O)N2CCN(C)CC2)c1 | 60.5% (inactive)
CCOc1ccc(Br)cc1S(=O)(=O)N1CCCC1 | 36.7% (inactive)
COc1ccc(/C=C/C(=O)NC2CCCCCCC2)cc1S(=O)(=O)N1CCOCC1 | 59% (inactive)
Oc1ccc(/C=N/n2c(-c3ccccc3)n[nH]c2=S)cc1Br | 8.27% (inactive)
CN(c1ccc(O)cc1)c1nc(-c2cccs2)cs1 | 23.4% (inactive)
